Screening results deposited in PubChem BioAssay by The Scripps Research Institute Molecular Screening Center.
TEAD-YAP inh: TEAD-YAP interaction inhibition | HEK-TIYL cells, TEAD-Gal4/YAP UAS-luciferase luminescence | inhibition, % at 9.12 µM | 640,000 tested, 1.4% active; in the data active means inhibition above about 32%;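 further: 0% = median of test compound wells and 100% = reference inhibitor wells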
GPR151 ag: human GPR151 activation; Q8TDV0; PathHunter beta-arrestin GPR151 cells, luminescence; activation, % at 11.2 µM; 650,000 tested, 1% active; in the data active means activation above about 4.9%;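 further: 0% = median of compound wells and 100% = cells with positive control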
MITF inh: blocks human microphthalmia-associated transcription factor; inhibition, % at 2.6 µM; 650,000 tested, 0.91% active; AID 1259374; O75030; AlphaScreen MITF homodimerization, bead proximity signal; in the data active means inhibition above about 50%;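 further: 0% = vehicle wells with protein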
FBW7 act: activators of human E3 ligase FBW7; AlphaScreen FBW7–phospho-cyclin E peptide binding, activator screen; normalized activity (activation), % at 26.1 µM; 650,000 tested, 0.13% active; in the data active means normalized activity above about 1.9%;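 further: purified mutant Fbw7 with reduced substrate affinity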
GPR151 conf act: human GPR151 activation, confirmation screen; shares compounds with GPR151 ag; GPR151 PathHunter beta-arrestin cells, luminescence, 90 min; % of EA-reagent control over plate median; activation, % at 11.2 µM; 6,700 tested, under 10 active; AID 1508609;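 active means mean percent activation across replicates above the confirmation screen cutoff of 4.91%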
GPR119 counter: GPR119 activation, counter-screen for GPR151 activators | shares compounds with GPR151 ag | GPR119 PathHunter beta-arrestin cells, luminescence, 90 min; 0 = compound-well median, 100 = enzyme-acceptor control | activation, % at 11.2 µM | 6,700 tested, 0.3% active | AID 1508611;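 active means mean percent activation in the counterscreen above 29.09%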;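 further: counterscreen on off-target GPR119 to flag nonselective hits from the GPR151 activator screen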
Target sequence (Q8TDV5 whole entry, looked up): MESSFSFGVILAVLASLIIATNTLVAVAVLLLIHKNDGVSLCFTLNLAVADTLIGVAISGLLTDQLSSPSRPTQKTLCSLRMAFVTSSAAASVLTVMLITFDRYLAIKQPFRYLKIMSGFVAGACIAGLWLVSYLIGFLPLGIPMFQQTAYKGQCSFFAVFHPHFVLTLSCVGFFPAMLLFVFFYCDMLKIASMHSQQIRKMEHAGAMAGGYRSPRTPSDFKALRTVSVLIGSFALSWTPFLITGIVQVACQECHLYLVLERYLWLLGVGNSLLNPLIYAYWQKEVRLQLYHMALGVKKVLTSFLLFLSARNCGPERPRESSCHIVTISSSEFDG
Numbers without * were called inactive; . = no result shown; ! = repeats disagree. The list is not random: actives were taken first. Their share in the collection is about 3.4%.

SMILES	TEAD-YAP inh	GPR151 ag	MITF inh	FBW7 act	GPR151 conf act	GPR119 counter
CN(CCc1ccccn1)C(=O)c1ccc(N2CC3CC(C2)c2cccc(=O)n2C3)c(NC(=O)c2cccs2)c1 (stereo unspecified)	2	7.4*	7	0	-1	-3
NC(=O)c1cc2ccccc2o/c1=N\O	7	-1	6	1	.	.
CN(Cc1cccs1)C(=O)CN1C(=O)NC2(CCc3ccccc3C2)C1=O (stereo unspecified)	4	1	-8	0	.	.
CCN(CC)C(=O)CSc1nc2c(sc(=S)n2-c2ccc(C)c(C)c2)c(=O)n1-c1ccc(F)cc1	-15	0	15	0	.	.
CC(=O)c1cccc(NC(=O)/C(=C/c2ccco2)NC(=O)c2ccco2)c1	-10	1	0	0	.	.
O=C1C2CC=CCC2C(=O)N1CC(=O)N(Cc1ccccc1)C1CCS(=O)(=O)C1 (stereo unspecified)	6	-1	15	0	.	.
O=[N+]([O-])c1cccc(-c2nc(=S)c3c(n2Cc2ccco2)CCCC3)c1	5	0	-2	0	.	.
CCOC(=O)c1c(NC(=O)c2cccs2)sc(C(=O)Nc2ccccc2OC)c1C	-2	0	3	0	.	.
CN(C)c1cccc2c(S(=O)(=O)Nc3nccnc3-c3ccc(CO)cc3)cccc12	10	0	46	0	.	.
Cc1ccccc1NC(=O)COc1ccccc1C=O	-13	0	2	0	.	.
O=C1N[C@H](CO)C(=O)N2CCN(C(=O)c3ccccc3)C[C@H]12	6	-4	-12	1	.	.
O=C(N/N=C/c1cccc(O)c1)c1ccc(Br)o1	-25	8.3*	-1	0	-4	-31
Cc1cc(C(=O)COC(=O)c2ccc(CO)cc2)c(C)n1-c1ccc(F)cc1	9	5.0*	-1	0	0	0
CCCCNc1c(N2CCCC(C(=O)OCC)C2)c(=O)c1=O (stereo unspecified)	-1	5.1*	1	0	3	6
Cn1c2c(c(=O)n(C)c1=O)C(c1ccc(Cl)cc1)C1=C(CC(C)(C)CC1=O)N2 (stereo unspecified)	-2	5.5*	-5	0	1	4
Clc1cc(Br)ccc1OCCOCCn1ccnc1	-26	-1	45	0	.	.
CC1(C)OC(=O)C(=CNC(CCC(N)=O)C(=O)O)C(=O)O1 (stereo unspecified)	-10	6.4*	12	0	1	-3
Cc1ccc(OCC(=O)Nc2nnc(S(=O)(=O)NCc3ccccc3)s2)cc1	-26	8.7*	-9	0	1	-1
Cc1sc(NC(=O)c2ccco2)c(CN2CCN(CCO)CC2)c1C	14	25*	1	0	1	1
COc1cc(NC(=O)c2ccc3nc(-c4cccc(C(C)=O)c4)sc3c2)cc(OC)c1OC	-27	13*	7	0	1	2
Cc1cc(C)nc(SCC(=O)Nc2ncc3c(n2)CC(C)(C)CC3=O)n1	8	5.6*	6	0	1	13
O=C(NC(=S)Nc1cccc2c1C(=O)NC2=O)c1ccc(F)cc1	9	3	-5	0	.	.
COc1ccc(OC)c(NC(=O)c2ccc(C)c(Br)c2)c1	-21	7.9*	2	0	0	-10
O=C1Nc2ccccc2Oc2cc([N+](=O)[O-])cc(Oc3ccc(Br)cc3)c21	4	11*	5	0	1	1
CCOCCCNC(=S)N1CCC(NC(=O)c2ccc(C)cc2)CC1	-1	1	1	0	.	.
SMILES	TEAD-YAP inh	GPR151 ag	MITF inh	FBW7 act	GPR151 conf act	GPR119 counter
O=CNC(c1ccccc1)c1ccc(Cl)cc1Cl (stereo unspecified)	6	9.9*	-36	0	-1	-9
O=C(NC1CC1)c1ccc(-c2nc(NCCO)c3ncn(C4CCCCC4)c3n2)cc1	11	1	19	0	.	.
CN1CCCC(OC(=O)c2cc(Br)ccc2Cl)C1 (stereo unspecified)	0	6.2*	25	0	-1	-1
Nc1nc2ncc(CNc3ccc(C(=O)N[C@@H](CCC(=O)O)C(=O)O)cc3)nc2c(=O)[nH]1	.	5.6*	9	0	0	-2
CCOC(=O)/C(C#N)=C(\C)c1ccccc1	-5	7.0*	7	0	2	8
COc1ccc(Br)cc1/C=N/NC(=O)CSc1ccccn1	1	7.0*	10	1	0	-13
C=C(C)Cn1c(N2CCCC(C)C2)nc2c1c(=O)n(C)c(=O)n2C (stereo unspecified)	4	0	10	0	.	.
CCN(CC)c1ccc2cc(-c3nc(-c4ccccc4)cs3)c(=Nc3ccc(OC)cc3)oc2c1	-11	-1	-3	0	.	.
Cc1c(Cc2ccccc2)c(N2CCC(C)CC2)n2c(nc3ccccc32)c1C#N	5	0	13	0	.	.
CCOC(=O)Cn1c(=O)c2c(nc3n(-c4ccc(C)cc4)c(C)cn23)n(C)c1=O	-4	2	-7	0	.	.
Cc1ccc(OCC(O)CN(CCO)CCO)cc1 (stereo unspecified)	-2	1	-19	0	.	.
N=C1/C(=C/c2ccc(OCCOc3ccccc3Cl)cc2)C(=O)N=C2SC(C(F)(F)F)=NN12	3	-2	-2	0	.	.
CC1CCC2C(=O)N(c3ccc(C(=O)Nc4ccc(Cl)cc4)cc3)C(=O)C2C1 (stereo unspecified)	2	2	-13	0	.	.
COc1ccc(C2CC(=O)C=C(Nc3ccc(Br)cc3)C2)cc1OC (stereo unspecified)	-6	0	11	0	.	.
COCCNC(=O)/C(C#N)=C/c1cc(C)n(-c2ccc(Br)cc2)c1C	-47	0	2	0	.	.
COc1ccccc1N=c1oc2ccccc2cc1C(=O)Nc1ccc(Cl)cc1Cl	4	2	-2	0	.	.
CCOC(=O)/C=C1/Nc2ccccc2C(c2ccccc2)(c2ccccc2)N1C(C)=O	0	-1	-2	0	.	.
O=C(CN1C(=O)C(c2ccc(F)cc2)=NC12CCCC2)Nc1ccccc1	22	2	6	0	.	.
COc1ccccc1NC1CC(=O)N(c2cccc(Cl)c2)C1=O (stereo unspecified)	-9	9.1*	2	0	0	4
CCc1ccc(CN2CCC(n3nccc3NC(C)=O)CC2)o1	5	-2	-13	0	.	.
